Data: PubChem BioAssay AID493029 (Johns Hopkins Ion Channel Center, 2011)
Screen size: about 1,000 compounds; about 140 (14%) were called active. How the calls were made is not given here. Only a sample is shown.

assay: non-target flux effects, untransfected CHO, cell-based, thallium flux, counter-screen for KCNQ2 inhibitor project (AID 493029); conditions: parental CHO cells, at 10 µM; hits give low values;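 on activity change: 0% = vehicle negative controls with stimulus buffer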

SMILES	activity change
COC(=O)C1=C(C)N(C(C)c2ccccc2)C(=O)/C1=C\c1ccco1 (stereo unspecified)	inactive
CCc1ccc(-c2nn(-c3ccccc3)cc2CSC(=N)N)cc1	-31% (active)
Cc1ccccc1N1CCN(CC(=O)NCc2ccc(Cl)cc2)CC1	inactive
CC(C(=O)NCC1CCCCC1)N(C)Cc1cccc(Cl)c1 (stereo unspecified)	-35% (active)
CC(C)N(C(=O)CSc1nc(COc2ccccc2)nc2ccccc12)C(C)C	-42.5% (active)
Cc1ccc(C(=O)c2c(NC(=O)c3ccccc3)sc(C)c2C)cc1	inactive
C=CCn1c(SCC(=O)/C(C#N)=C(\C)N)nc2sc(C)c(C)c2c1=O	inactive
CC(NC(=S)NNS(=O)(=O)c1ccc(C(C)(C)C)cc1)c1ccccc1 (stereo unspecified)	inactive
CCc1ccccc1NC(=O)/C(=C/c1ccccc1)c1ccccc1	inactive
CCOC(=O)N1CCC(N(CCOC)C(=O)Nc2ccc(C)c(C)c2)CC1	-23.5% (active)
CCc1ccc(-c2cc(C(=O)NCc3ccco3)c3ccccc3n2)s1	inactive
COc1cccc(COc2ccc(N(C)S(=O)(=O)c3ccccc3)cc2)c1	inactive
CCc1ccc2ncc(C(=O)c3ccccc3)c(N3CCOCC3)c2c1	inactive
CCOC(=O)C(C)Sc1nc2ccccc2c(=O)n1CC1CCCCC1 (stereo unspecified)	-21% (active)
Cc1ccc(C2=Nc3c(ccc4ccccc34)C(c3ccncc3)=NN2)cc1	inactive
CC(C)C(NC(=O)OCc1ccccc1)C(=O)OCC(=O)N1C(C)CCCC1C (stereo unspecified)	inactive

SMILES	activity change
Cc1ccc(C(C)C)cc1OCC(=O)Nc1ccccc1N1CCCC1	inactive
C=CS(=O)c1sc(Cl)c(N2CCOCC2)c1[N+](=O)[O-] (stereo unspecified)	-22.5% (active)
O=C(Nc1ccc(Cl)c(Cl)c1)N1CC=C(c2ccccc2)CC1	inactive
O=C(Nc1ccccc1Cl)/C(Cl)=C(\Cl)S(=O)c1ccccc1 (stereo unspecified)	inactive
CN(Cc1ccccc1F)C(=O)C(Cc1ccccc1)NC(=O)c1ccccc1 (stereo unspecified)	inactive
CC(C)[C@H](NC(=O)OCc1ccccc1)C(=O)OCc1ccccc1	inactive
Cc1ccccc1C(=O)Nc1ccccc1Sc1ccccc1	inactive
Cc1ccc(N2C(=O)C3C(c4ccccc4)(C2=O)C3(c2ccccc2)c2ccccc2)cc1 (stereo unspecified)	inactive
Fc1ccc2[nH]c3c(N4CCSCC4)ncnc3c2c1	inactive
Cc1cccc(C(=O)OC(C)C(=O)NC2CCCc3ccccc32)c1O (stereo unspecified)	inactive
O=C(OCC(=O)N(CCc1ccccc1)Cc1ccccc1)c1ccccc1[N+](=O)[O-]	inactive
COc1ccc(CN(C)C(C)C(=O)NC2CCCc3ccccc32)cc1 (stereo unspecified)	inactive
CSCc1cc(N(C)C)nc(SCc2ccc(Cl)cc2Cl)n1	inactive
COc1ccc(Cl)cc1NC(=O)CN(C)Cc1ccc(OC)c(OC)c1	inactive
Cc1nc2ccccc2c(-c2ccccc2)c1C(=O)c1ccccc1	inactive
